Compounds with a hit are over-represented: about 11% of the library has one in this group of screens.
hNpr1 antagonist = Natriuretic polypeptide receptor (hNpr1) antagonism - Primary qHTS. Atrial natriuretic peptide receptor 1 (Homo sapiens), P16066. HEK293 hNpr1 GloSensor cGMP, ANP-stimulated luminescence. Potency, µM (titrated, usually from 46.3 µM), for inactives: at the top dose activity change, negative = inhibition, actives largely listed as inhibitors. hit rate 1.6% among 76,000. AID 1347048, 2019; calls by dose curve; further: nearly all actives have a fitted effect of over 60% in size
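HEK293 cells stably expressing human Npr1 and cGMP GloSensor pGS-40F, loaded 2 h with 2% GloSensor reagent, given compound 30 min at room temperature. Luminescence read before and 20 min after 0.1 nM hNppA.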
Luciferase inh = Firefly luciferase inhibition profiling of diverse chemical library using quantitative high-throughput screening. hit rate 2.5% among 76,000. AID 1347043, 2019. Potency, µM (top dose mostly 115 µM), hits mostly inhibitors. purified P. pyralis luciferase, luminescence, biochemical. Luciferin 4-monooxygenase (Photinus pyralis), P08659; further: nearly all actives have a fitted effect of over 65% in size
Target sequence (P08659 whole entry, looked up): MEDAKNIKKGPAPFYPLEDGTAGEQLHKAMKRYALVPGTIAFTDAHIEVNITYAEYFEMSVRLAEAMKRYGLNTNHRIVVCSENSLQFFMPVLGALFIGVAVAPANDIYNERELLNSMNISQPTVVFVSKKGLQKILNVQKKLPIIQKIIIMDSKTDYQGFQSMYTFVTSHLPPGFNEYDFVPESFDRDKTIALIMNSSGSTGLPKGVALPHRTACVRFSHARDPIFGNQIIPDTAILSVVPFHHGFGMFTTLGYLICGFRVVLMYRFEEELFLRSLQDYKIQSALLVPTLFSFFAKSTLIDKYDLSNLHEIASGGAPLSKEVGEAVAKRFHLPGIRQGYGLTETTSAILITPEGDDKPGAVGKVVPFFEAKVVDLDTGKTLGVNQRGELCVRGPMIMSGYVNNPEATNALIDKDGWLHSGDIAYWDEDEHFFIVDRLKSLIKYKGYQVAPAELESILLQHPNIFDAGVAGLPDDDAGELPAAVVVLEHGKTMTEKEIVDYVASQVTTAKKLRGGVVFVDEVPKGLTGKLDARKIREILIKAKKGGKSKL
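Purified 10nM P. pyralis luciferase with 10uM D-luciferin and 10uM ATP in 50mM Tris acetate pH 7.5, 10mM Mg acetate, 0.01% Tween-20, 0.05% BSA. qHTS titration; luminescence read by CCD imager.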
NIH3T3 tox = Cytotoxic Profiling in NIH 3T3 Cell Line of Diverse Libraries Using Quantitative High-Throughput Screening | NIH 3T3 viability, CellTiter-Glo ATP luminescence, 48-72 h | Potency, µM (doses to about 96.7 µM), without a hit: at the highest dose activity change, negative = cytotoxicity, usual class: inhibitors | hit rate 4.3% among 94,000; further: nearly all actives have a fitted effect of over 55% in size
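Cells were seeded at 400 per well, treated with pin-transferred compound, and kept 48 or 72 hr at 37 °C before CellTiter-Glo addition and luminescence imaging of cellular ATP.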
HEK cytotox = Cytotoxic Profiling in HEK 293 Cell Line of Diverse Libraries Using Quantitative High-Throughput Screening; HEK 293 viability, ATP luminescence (CellTiter-Glo), 48-72 h; Potency, µM (highest dose often 115 µM), for inactives: at the highest dose activity change, negative = cytotoxicity, usual class: inhibitors; hit rate 6.6% among 94,000; AID 1345083, 2018; further: nearly all actives have a fitted effect of over 60% in size
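HEK 293 cells at 250 cells/well were exposed to compounds by pintool transfer for 48 or 72 hr at 37 degree Celsius, 5% CO2. Viability was read as ATP-coupled luminescence with CellTiter-Glo after 10 min at room temperature.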
* marks the source's active call; other numbers are inactive results; [ ] = another dose, or the depositor's remark. Unless noted, the call rests on the fitted dose curve; in most records, active means well fitted curve in the direction sought with a large enough effect; inconclusive means small, poorly fitted or top-dose-only effect, or another doubt; inactive means no such curve, though single readings can be large; an effect the other way counts as inactive or inconclusive. On the % scale 0 is the no-effect control and ±100 the full control effect; potency means the concentration at half of the fitted maximal effect.

Screening Cc1ccc(Nc2ccnc(N3CCC(C(=O)NC4CC4)CC3)n2)cc1 returned NIH3T3 tox 35µM* and HEK cytotox inconclusive.
`O=C(C1c2ccccc2C(=O)N(Cc2ccccc2)C12CCCC2)N1CCCC1` (stereo not given) gave hNpr1 antagonist -9%, Luciferase inh inactive, NIH3T3 tox -6% and HEK cytotox -9%.
For CC(C)C[C@@H]1N[C@H](C(=O)N2CCC(O)(c3ccccc3)CC2)Cc2cn(C)c3cccc1c23 the results were hNpr1 antagonist -1%, Luciferase inh inactive, NIH3T3 tox 32µM* and HEK cytotox inconclusive.
Screening CCc1ccc(NC(=O)c2ccc(Cn3ccn4nc5c(c4c3=O)CCCC5)cc2)cc1 returned hNpr1 antagonist -19%, Luciferase inh inconclusive, NIH3T3 tox inconclusive and HEK cytotox 20µM*.
Screening Cc1ccc(C(=O)N2CCC(CCC(=O)NC3CCCCCC3)CC2)cc1 returned hNpr1 antagonist -20%, Luciferase inh 40µM*, NIH3T3 tox inconclusive and HEK cytotox inconclusive.
O=C1Nc2ccccc2C12CCN([S+](=O)([O-])c1ccsc1)CC2 was read as hNpr1 antagonist -28%, Luciferase inh inactive, NIH3T3 tox -8% and HEK cytotox 45µM*.
`O=C1Nc2ccc(-c3cccc(C(F)(F)F)c3)cc2C(=O)N2CCN(C(=O)NC3CCCCC3)C[C@H]12` gave hNpr1 antagonist 1%, Luciferase inh inactive, NIH3T3 tox inconclusive and HEK cytotox 35µM*.
Fc1cccc(CN2CCNc3cc(Nc4ccccc4)ncc3C2)c1 was read as hNpr1 antagonist -22%[70.6 µM], Luciferase inh 32µM*, NIH3T3 tox 45µM* and HEK cytotox 40µM*.
Screening CCOc1ccc(NC(=O)N2CCc3cc(OC)c(OC)cc3C2CNC(=O)NC(C)(C)C)cc1 (stereo not given) returned hNpr1 antagonist -15%, Luciferase inh inactive, NIH3T3 tox -21% and HEK cytotox inconclusive.
Screening CC(C)CNC(=O)N1CC(Oc2ccc(-c3nc(-c4ccccc4)no3)cc2)C1 returned hNpr1 antagonist 0.5µM*, Luciferase inh inactive, NIH3T3 tox -27% and HEK cytotox inconclusive.
Screening COc1cccc(C(=O)N2CC(Oc3cccc(-c4nc(-c5ccccc5)no4)c3)C2)c1 returned hNpr1 antagonist -4%, Luciferase inh inconclusive, NIH3T3 tox inconclusive and HEK cytotox inconclusive.
`Cc1nn(CCC#N)c(C)c1[C@@H]1C=C[C@@H](NCc2ccc(C(C)C)cc2)C1` gave hNpr1 antagonist -26%[70.6 µM], Luciferase inh inactive, NIH3T3 tox inconclusive and HEK cytotox 71µM*.
For CN1CCN(c2ccc3ncc(Nc4ccc5c(c4)OCCO5)n3n2)CC1 the results were hNpr1 antagonist -1%[70.6 µM], Luciferase inh inactive, NIH3T3 tox inconclusive and HEK cytotox inconclusive.
`O=C(NCC1CN(CC2CC2)CC12CN(c1ccccc1)C2)Nc1ccccc1` (stereo not given) gave hNpr1 antagonist -1%[70.6 µM], Luciferase inh inactive, NIH3T3 tox 100µM* and HEK cytotox inconclusive.
CC(C)(C)C(=O)N1CCC(c2nnc(Cn3cncn3)n2C2CC2)CC1 was read as hNpr1 antagonist 2%, Luciferase inh inactive, NIH3T3 tox inactive and HEK cytotox inactive.
For Cc1ccccc1-c1cc(C(=O)NCCc2cnc[nH]2)c2c(c1)N(C)CCO2 the results were hNpr1 antagonist -3%[70.6 µM], Luciferase inh inactive, NIH3T3 tox 100µM* and HEK cytotox inconclusive.
For CN(C1CCCc2ccccc21)S(C)(=O)=O (stereo not given) the results were hNpr1 antagonist -4%[70.6 µM], Luciferase inh inactive, NIH3T3 tox -15%[138 µM] and HEK cytotox -11%[172 µM].
Screening Cc1ccc(C2c3cc(OCc4nc(C(=O)N5CCCC5)co4)ccc3CCN2C(=O)C2CC2)cc1 (stereo not given) returned hNpr1 antagonist -2%, Luciferase inh inactive, NIH3T3 tox inconclusive and HEK cytotox 40µM*.
For COc1ccc(-c2cc(-c3cnc4[nH]ccc4c3)cn3cncc23)cc1 the results were hNpr1 antagonist -19%[70.6 µM], Luciferase inh inconclusive, NIH3T3 tox 79µM* and HEK cytotox inconclusive.
For CN1c2cc(C(=O)N3CCN(c4ccc(F)cc4)CC3)ccc2C(=O)N2CCCCC21 (stereo not given) the results were hNpr1 antagonist 0%, Luciferase inh inactive, NIH3T3 tox -6% and HEK cytotox inconclusive.
For COc1ccc(-c2noc([C@@H](C)NC(=O)c3cc(C)oc3C)c2C(=O)O)cc1 the results were hNpr1 antagonist -1%[70.6 µM], Luciferase inh inactive, NIH3T3 tox inactive and HEK cytotox 5%[172 µM].
Screening CCN1C(=O)C2CC3(CCN(S(=O)(=O)c4cccc5nsnc45)CC3)CN2C1=O (stereo not given) returned NIH3T3 tox -22% and HEK cytotox -5%.
For Cc1ccc(Nc2ccnc(N3CCC(NC(=O)c4ccccc4Cl)CC3)n2)cc1 the results were NIH3T3 tox 40µM* and HEK cytotox 45µM*.
For CC1=C[C@@H](CNC(=O)c2cnccn2)[C@H](C(C)C)C[C@H]1Cc1nc2ccccc2n1C the results were hNpr1 antagonist inconclusive, Luciferase inh inactive, NIH3T3 tox inconclusive and HEK cytotox inconclusive.
COCC(=O)NC1CCN(C(=O)c2ccc(-c3ccccc3OC)cc2)CC1 was read as NIH3T3 tox inconclusive and HEK cytotox -29%.
CC(C)N1CC(C(=O)NCc2ccc(F)cc2)NC1=O (stereo not given) was read as NIH3T3 tox -27%[138 µM] and HEK cytotox -26%[172 µM].
For Cc1nn2c(c1-c1ccccc1C(C)C)N(Cc1ccc3c(c1)CCO3)CCC2 the results were hNpr1 antagonist -21%[70.6 µM], Luciferase inh inactive, NIH3T3 tox 28µM* and HEK cytotox 35µM*.
For CC#CCn1cc2c3c(cccc31)[C@H](CC(C)C)N[C@H](C(=O)N1CCN(C)CC1)C2 the results were hNpr1 antagonist 2%[70.6 µM], Luciferase inh inactive, NIH3T3 tox 89µM* and HEK cytotox inconclusive.
CN(C)C(=O)N1CCn2nc(CNC(=O)c3cccc(-n4cnnc4)c3)cc2C1 was read as hNpr1 antagonist 6%, Luciferase inh inactive, NIH3T3 tox -1% and HEK cytotox 3%.
Screening COc1ccc2[nH]c3c(c2c1)CCNC31CCN(C(=O)c2ccc(C)s2)CC1 returned hNpr1 antagonist 2%, Luciferase inh inactive, NIH3T3 tox inconclusive and HEK cytotox 11µM*.
COCCN1C(=O)c2ccccc2C(C(=O)N2CCN(c3ccccc3)CC2)C12CCCC2 (stereo not given) was read as hNpr1 antagonist 1%, Luciferase inh inactive, NIH3T3 tox -5% and HEK cytotox inconclusive.

Screens as filed in PubChem BioAssay.
